Screens from PubChem.
HT1080 IDH1KD tx = toxicity to HT-1080 IDH1 knockdown cells (counter line). HT-1080 IDH1 knockdown viability, ATP luminescence, 48 h. Potency, µM (doses to about 46.1 µM), hits mostly cytotoxic. hit rate 2% among 360,000
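After a 2 h attachment period, IDH1KD HT-1080 cells took pin-transferred compound for 48 h at 37 °C; ATP-based luminescence after 10 min room-temperature reagent incubation reported viability.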
SW480 rerep = inducers of DNA re-replication in SW480 colon cancer cells; Potency, µM (top dose mostly 46.1 µM), actives largely listed as activators; SW480 DNA re-replication, Hoechst DNA content imaging, 48 h; AID 624297; hit rate 1.8% among 340,000; also: nearly all actives have a fitted effect of over 55% in size
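Quantitative HTS format with DMSO vehicle controls; 48 hr drug incubation at 37 C, then 40 min Hoechst staining and scanning imager measurement at 405 nm excitation.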
HT1080-NT tox = kills 2HG-producing HT-1080-NT fibrosarcoma cells; HT-1080-NT fibrosarcoma viability, CellTiter-Glo ATP luminescence, 48 h; Potency, µM (highest dose often 46.1 µM), most hits filed as cytotoxic; hit rate 1.6% among 360,000; AID 686970;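 also: NT is the 2HG producing partner of a matched IDH1 knockdown line; nearly all actives have a fitted effect of over 55% in size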
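Read-out is CellTiter-Glo luminescence after 10 minutes at room temperature, following 48 hours' compound treatment of HT-1080-NT cells (750 cells/well, RPMI, 5% FBS, 37 degrees C).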
KB-V1 MDR tox = KB-V1 MDR subline cytotoxicity; KB-V1 MDR cells viability, CellTiter-Glo, 72 h; Potency, µM (highest dose often 46.1 µM), hits mostly cytotoxic; hit rate 3.4% among 400,000; AID 1347076; also: nearly all actives have a fitted effect of over 60% in size
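Compound-treated KB-V1 multidrug-resistant cells, 72 h, 37 degrees C; viability by CellTiter-Glo. Fitted qHTS curves give the values.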
MCF10A rereplic = inducers of DNA re-replication in MCF 10A breast cells; MCF 10A DNA re-replication, Hoechst nuclear intensity, 48 h; Potency, µM (highest dose often 46.1 µM), most hits filed as activators; hit rate 2.9% among 350,000; AID 624296; also: nearly all actives have a fitted effect of over 50% in size
KB-3-1 cytotox = kills parental KB-3-1 adenocarcinoma cells | KB-3-1 viability, CellTiter-Glo ATP luminescence, 72 h | Potency, µM (top dose mostly 46.1 µM), actives largely listed as cytotoxic | hit rate 1.4% among 400,000 | AID 1347075; also: nearly all actives have a fitted effect of over 60% in size
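Parental KB-3-1 viability, qHTS format: 72 h compound exposure, 37 °C; CellTiter-Glo; media-only wells and DMSO plates as controls; concentration-effect fits on corrected data.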
Large screens that a line does not name were inactive. Hits are enriched below; roughly 8% of the tested compounds scored in any of these assays. Calls follow the shape of the dose curve; as a rule, active = well fitted curve in the direction sought with a large enough effect; inconclusive = small, poorly fitted or top-dose-only effect, or another doubt; inactive = no such curve, though single readings can be large; an effect the other way counts as inactive or inconclusive.

C[C@@H]1O[C@@H](O[C@@H]2C=C3CC[C@@H]4C(CC[C@]5(C)[C@@H](c6ccc(=O)oc6)CC[C@]45O)[C@@]3(C)CC2)[C@H](O)[C@H](O)[C@H]1O (stereo partly specified)	HT1080 IDH1KD tx 0.0046µM, HT1080-NT tox 0.018µM, KB-V1 MDR tox 0.026µM, KB-3-1 cytotox inconclusive
Cc1ccc(/C=C2\C(=O)NC(=S)N(c3ccccc3F)C2=O)s1	HT1080 IDH1KD tx inconclusive, SW480 rerep inconclusive, HT1080-NT tox inconclusive, MCF10A rereplic 5.8µM, KB-3-1 cytotox inconclusive
O=C(CSc1nc(-c2ccccc2)c(-c2ccccc2)[nH]1)Nc1nccs1	HT1080 IDH1KD tx inconclusive, HT1080-NT tox inconclusive, MCF10A rereplic inconclusive
CCOC(=O)/C(C#N)=C1/SC(C)C(=O)N1c1ccc(Br)cc1 (stereo unspecified)	MCF10A rereplic inconclusive
Cn1c(=O)oc2cc(S(=O)(=O)N3CCc4ccccc43)ccc21	HT1080 IDH1KD tx inconclusive, KB-V1 MDR tox inconclusive, MCF10A rereplic inconclusive, KB-3-1 cytotox inconclusive
Cc1c(N=Nc2c(O)[nH]c(=S)[nH]c2=O)c(=O)n(-c2ccccc2)n1C	HT1080-NT tox inconclusive
CCS(=O)(=O)N1CCN(C2CCC(C)CC2)CC1 (stereo unspecified)	SW480 rerep inconclusive
COc1ccccc1C1SCC(=O)Nc2c1c(C)nn2-c1cccc(C)c1 (stereo unspecified)	none (no result: HT1080 IDH1KD tx, SW480 rerep, HT1080-NT tox, MCF10A rereplic)
CCCC(=O)NC(Oc1ccc(Cl)cc1Cl)C(Cl)(Cl)Cl (stereo unspecified)	none
COC(COC(N)=O)C1=C(N2CC2)C(=O)C(C)=C(N2CC2)C1=O (stereo unspecified)	HT1080 IDH1KD tx 3.3µM, SW480 rerep inconclusive, HT1080-NT tox 6.5µM, KB-V1 MDR tox inconclusive, MCF10A rereplic inconclusive, KB-3-1 cytotox 4.1µM
CCOC(=O)[C@]12Cc3cc(C)ccc3[C@H]1N(CCC(=O)OC)C(=O)c1cc(OC)ccc12	HT1080 IDH1KD tx 18µM, HT1080-NT tox 23µM, KB-V1 MDR tox 21µM, KB-3-1 cytotox 18µM (no result: SW480 rerep, MCF10A rereplic)
CCCCCN1C(=O)c2ccccc2[C@@]2(C(=O)OCC)Cc3cc(OC)ccc3[C@@H]12	HT1080 IDH1KD tx 12µM, HT1080-NT tox 15µM, KB-V1 MDR tox inconclusive, KB-3-1 cytotox 5.8µM (no result: SW480 rerep, MCF10A rereplic)
Cn1c(=O)c(Oc2ccc(F)cc2)c(O)c2ccccc21	none
Cc1ccc(-n2nc(C)c3c2NC(=O)CSC3c2ccc(O)cc2)cc1Cl (stereo unspecified)	KB-3-1 cytotox 23µM (no result: HT1080 IDH1KD tx, SW480 rerep, HT1080-NT tox, MCF10A rereplic)
CCOC(=O)C1=C(NC(=S)NC(=O)c2ccccc2)c2ccccc2CC12CCCC2	HT1080 IDH1KD tx inconclusive, SW480 rerep inconclusive, HT1080-NT tox inconclusive, KB-V1 MDR tox inconclusive, MCF10A rereplic 12µM, KB-3-1 cytotox inconclusive
CN1Cc2cccnc2N(C)Cc2cc(Cl)ccc21	KB-V1 MDR tox 16µM, KB-3-1 cytotox inconclusive
COc1cccc(N2CCN(Cc3ccc(Cl)cc3)CC2)c1	KB-V1 MDR tox 16.4µM
CCOC(=O)C1CCN(/C=C2/C(=O)NC(=O)N(c3ccc(OCC)cc3)C2=O)CC1	MCF10A rereplic 5.8µM
CCCSc1ccc2nc(NC(=O)OC)[nH]c2c1	HT1080 IDH1KD tx 0.73µM, SW480 rerep 0.82µM, HT1080-NT tox inconclusive, KB-V1 MDR tox 1.6µM, MCF10A rereplic 0.73µM, KB-3-1 cytotox 1.2µM
CCCC12CN3CC(C)(CN(C1)C3c1c(C)[nH]c(=O)[nH]c1=O)C2=O (stereo unspecified)	none (no result: HT1080 IDH1KD tx, SW480 rerep, HT1080-NT tox, MCF10A rereplic)
COc1ccc2[nH]c(C)c(CCNCc3cccnc3)c2c1	none
C=CCn1c(O)c(N=Nc2c(C)n(C)n(-c3ccccc3)c2=O)c(=O)[nH]c1=S	SW480 rerep inconclusive, KB-V1 MDR tox 3.26µM, KB-3-1 cytotox inconclusive
O=Cc1cn(Cc2c(F)cccc2Cl)c2ccccc12	KB-V1 MDR tox 16µM, MCF10A rereplic inconclusive, KB-3-1 cytotox inconclusive
Cc1cccc(Cn2cc(C=O)c3ccccc32)c1	HT1080 IDH1KD tx inconclusive, KB-3-1 cytotox 18µM
CCN(CC)C(=O)c1ccc(NC(=O)c2cccc(F)c2)cc1	KB-V1 MDR tox 20.6µM
CN1CCN(c2ccc([N+](=O)[O-])c(NCc3ccco3)c2)CC1	KB-V1 MDR tox 12µM, MCF10A rereplic inconclusive
C/C=C(\C)C(=O)N[C@@H](c1ccccc1)[C@@H](O)C(=O)O[C@H]1C[C@@]2(O)[C@@H](OC(=O)c3ccccc3)C3[C@](C)(C(=O)[C@H](O)C(=C1C)C2(C)C)[C@@H](O)C[C@H]1OC[C@@]31OC(C)=O (stereo partly specified)	HT1080 IDH1KD tx 0.0058µM, SW480 rerep 8.2µM, HT1080-NT tox 0.0411µM, MCF10A rereplic inconclusive, KB-3-1 cytotox inconclusive
C[C@H]1CN([C@@H](C)CO)C(=O)c2cccc(NC(=O)c3ccc(-c4nccs4)cc3)c2O[C@@H]1CN(C)C(=O)Nc1cccc2ccccc12	none
O=c1c2ccccc2nc(-c2cccs2)n1-c1ccccc1	KB-V1 MDR tox inconclusive
CCS(=O)(=O)N1Cc2cc(C(=O)N(C)C)nc(-c3cccc(-c4ccc(F)cc4)c3)c2[C@@H]1CCO	none (no result: SW480 rerep, MCF10A rereplic)
COc1cccc(N2C(=O)NC(=O)C3(Cc4cc(C)ccc4N(C)C3)C2=O)c1 (stereo unspecified)	none
Cc1cc(C)nc(N2CCCC(C(=O)Nc3nc4ccc(S(C)(=O)=O)cc4s3)C2)n1 (stereo unspecified)	HT1080 IDH1KD tx inconclusive, KB-V1 MDR tox inconclusive, KB-3-1 cytotox inconclusive
O=c1[nH]c(=O)n(Cl)c(=O)n1Cl	none (no result: HT1080 IDH1KD tx, HT1080-NT tox, KB-V1 MDR tox, KB-3-1 cytotox)
O=Cc1cn(Cc2cccc([N+](=O)[O-])c2)c2ccccc12	KB-V1 MDR tox inconclusive, MCF10A rereplic inconclusive, KB-3-1 cytotox inconclusive
CN[C@@H](C)[C@H]1CC[C@@H](N)[C@@H](O[C@@H]2[C@@H](O)[C@@H](O[C@H]3OC[C@@](C)(O)[C@@H](NC)[C@@H]3O)[C@H](N)C[C@@H]2N)O1 (tested in a mixture with another compound)	none (no result: HT1080 IDH1KD tx, HT1080-NT tox, KB-V1 MDR tox, KB-3-1 cytotox)
CN(CC=CCN(C)P(=S)(N1CC1)N1CC1)P(=S)(N1CC1)N1CC1	SW480 rerep inconclusive, MCF10A rereplic 13µM
CC(=O)C1CCC2(O)C3CCC4=CC(=O)CCC4(C)C3CCC12C (stereo unspecified)	KB-V1 MDR tox inconclusive
CC(=O)O[C@@]12CO[C@@H]1C[C@H](O)[C@@]1(C)C(=O)[C@H](O)C3=C(C)[C@@H](O)C[C@@](O)([C@@H](OC(=O)c4ccccc4)C12)C3(C)C (stereo partly specified)	HT1080 IDH1KD tx inconclusive, SW480 rerep inconclusive, HT1080-NT tox inconclusive, MCF10A rereplic inconclusive, KB-3-1 cytotox 11.6µM
COc1cc(C)c(C(=O)CC(=O)c2c(C)cc(OC)cc2C)c(C)c1	HT1080 IDH1KD tx inconclusive, SW480 rerep 16µM, MCF10A rereplic 16µM
